Data from PubChem BioAssay (NCI).
About 83,000 compounds went through this panel and 20% of them were active in at least one assay; those are over-represented in the sample as a whole.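 48-hour exposure, single concentration, 96-well plates; percent growth endpoint where 0 means no net growth. Active: below 10.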 Values without a mark were called inactive. Active and inactive are the calls of the source.

system: UO-31 renal; assay: NCI-60 one-dose screen, 48 h (100 = growth as untreated, 0 = no growth, -100 = all killed); details: 10 µM unless noted
Procedure: Growth inhibition of the UO-31 human tumor cell line is measured as a screen for anti-cancer activity. Cells are grown in 96 well plates and exposed to the test compound for 48 hours. Compounds are tested at a single concentration, which is 10^-5 M for most compounds. The reported endpoint is percent growth (GI% or GIPRCNT), where numbers from 0 - 100% represent growth inhibition, and numbers from -100% - 0 represent cell death. For example, a value of 40 represents 60% growth inhibition. A value of 0 means no net growth occurred over the course of the experiment. A value of -40 indicates 40% of cells at the beginning of the experiment died by the end of the experiment. A value of -100 means all cells are dead at the end of the experiment.
NCI-60 Human Tumor Cell Lines Screen was performed using the standard one-dose NCI protocol, which is described in more detail at https://dtp.cancer.gov/discovery_development/nci-60/default.htm.
Compounds with GIPRCNT values below 10 were considered active. Activity score was based on GIPRCNT using the following formula: […]
Score is 0 for GIPRCNT values of 100 or above, 50 for GIPRCNT values of 0, and 100 for GIPRCNT values of -100.

| SMILES | growth |
| --- | --- |
| Oc1ccc(-c2nc3ccc4[nH]ncc4c3c3c2CCCC3)c(F)c1 | 17.5% |
| CC1(C)CC(=O)C2=C(C1)C(c1ccc(Cl)cc1)n1ncc(C#N)c1N2 (stereo not given) | 85.5% |
| Cc1cc(C(=O)CCCC(=O)c2cc(C)c(O)c(C)c2)cc(C)c1O | 83.6% |
| C=C(C)[C@@H]1CC[C@]2(C)[C@H](C=CC3=C4C[C@@](C)(CO)CC[C@]4(C)CC[C@]32C)[C@@]1(C)CCCN | 47.2% |
| CS(=O)(=O)Nc1cc(-c2ccc3ncnc(Nc4ccc5c(cnn5Cc5ccncc5)c4)c3c2)cnc1Cl | 57.5% |
| CC(C)(C)c1ccc(C(=O)N/N=C/c2ccc(O)cc2O)cc1 | 12.2% |
| CN1CCN(Cc2ccc(NC(=O)c3cncc(C#Cc4cnc(N)cc4C#N)c3)cc2C(F)(F)F)CC1 | 1.25% (active) |
| COc1ccc(C2[C@@H](c3ccccc3)C(=O)N2c2cc(OC)c(OC)c(OC)c2)cc1F (stereo not given in full) | 38% |
| Oc1c(I)cc(I)cc1CN(Cc1ccccn1)Cc1ccccn1 | -19.2% (active) |
| O=C1O[C@@H](c2ccccc2Cl)[C@@H]2c3cc4c(cc3CCN12)OCO4 | 74.6% |
| COc1ccc(-c2cc(-c3cc(OC)ccc3OC)nc(SCC(C)=O)c2C#N)cc1 | 41.1% |
| CN1C(=O)N2CN3CCCN(C3)CN3C(=S)NC1C23 (stereo not given) | 99.5% |
| CS(=O)(=O)c1ccc(-c2nc3ccccc3n2CC(=O)N/N=C/c2ccccc2)cc1 | 76.3% |
| S=c1ccnc[nH]1 | 82.5% |
| COc1ccc(/C=N/Nc2c3ccccc3nc3ccccc23)cc1 | 76.1% |
| O=S(=O)(Nc1cc(Sc2nc3ccccc3s2)c(O)c2ccccc12)c1ccc2ccccc2c1 | 70.2% |
| CCn1cc(Cc2cc(C(=O)Nc3cc4cc(OC)c(OC)cc4c(C)n3)ccc2Cl)cn1 | 35% |
| CCCCCCCCCCCCCCCCCCOc1ccccc1CC(=O)NCC[N+](C)(C)C | 80.2% |
| ClC(Cl)c1nc(-c2ccccc2)n2nc(-c3ccccc3)cc2n1 | 3.46% (active) |
| Cc1ccc(-c2csc(NC(=O)CSc3nc(N)cc(N)n3)n2)cc1 | 64.1% |

| SMILES | growth |
| --- | --- |
| Nc1cc(C(=O)O)cc(-n2c(O)c(C=C3N=c4ccccc4=N3)sc2=S)c1 | 69.5% |
| CCN1C(=O)N(c2ccccc2)C2NC(=S)N(/N=C/C=C/c3ccccc3OC)C21 (stereo not given) | 34.7% |
| NCCCNc1nc2ccccc2c2c(=O)c3cc(Cl)ccc3sc12 | -71.7% (active) |
| N#Cc1nn(-c2cc(=O)[nH]c3ccc(Br)cc23)c(N)c1C#N | 65.7% |
| COCCOC(C)C(/C=N/NC(N)=S)=N/NC(N)=S (stereo not given) | 79.1% |
| COC(=O)c1c(C)nc(C)c2c1C(=O)C=C(NCc1ccccc1)C2=O | 74.2% |
| CSc1nc(-c2ccco2)c(C#N)c(=O)n1C | 112% |
| O=C1/C(=C/c2ccccn2)SC(=S)N1N1CCOCC1 | 71.9% |
| Cc1ccc(NC(=O)c2cc3ccccc3cc2O)c(C)c1 | 69.2% |
| CC(C)(C)OC(=O)CN1CCc2c(sc3ncnc(N4CCN(c5ccc(F)cc5)CC4)c23)C1 | 51.7% |
| Nc1c(Cl)cc(/C=C2\C=Cc3ccccc32)cc1Cl | 95.7% |
| CC(=O)Nc1sc2c(c1-c1nc3ccccc3s1)CNC2 | 6.46% (active) |
| CC(C)NS(=O)(=O)/N=C1\NC(=O)NC1=C(Cl)Cl | 102% |
| Cn1c(C#N)ccc1-c1ccc(F)c(NC(=O)c2ccc(F)cc2)c1 | 64% |
| C=C1C(=O)O[C@@H]2C3C(=C(C)CC[C@@H]12)CC1O[C@]13C (stereo not given in full) | 54.5% [6.75 µM] |
| CCSc1ccnc(N)n1 | 97.7% |
| N=C(N)c1ccc(OCCSCCOc2ccc(C(=N)N)cc2)cc1 | 70.7% |
| CCNC(=O)N1CCc2c(Br)c3c(c(OC)c2C1Cc1ccc(OC)cc1)OCO3 (stereo not given) | 40.2% |
| N#Cc1c(-c2cccc(Cl)c2)cc(-c2cccnc2)[nH]c1=O | 64.3% |
| O=C(/C=C/c1ccccc1)c1cccc2ccccc12 | 46.9% |
